G9a block: inhibitors of human histone lysine methyltransferase G9a; hit rate 8.8% among 350,000; Q96KQ7; G9a H3K9 monomethylation, AlphaScreen, 2 h; Potency, µM (titrated, usually from 102 µM), inactives show at the top dose activity, negative = inhibition, usual class: inhibitors; also: potency is read from the fitted curve at half-maximal effect; % is scaled to controls: 0 for no effect and ±100 for the full control effect; nearly all actives have a fitted effect of over 75% in size
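Step 1: enzyme (final 20 nM) with compound, 15 min RT. Step 2: substrate peptide 500 nM and SAM 20 uM, 2 h RT. Step 3: anti-H3K9me1 antibody and AlphaScreen beads, 10 min, then plate read.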
PI5P4Ka inh: PI5P4K alpha (human) kinase inhibition; P48426; PI5P4Kalpha enzyme, ADP-Glo luminescence, 60 min; hits give low values; max response, %; hit rate 1.2% among 330,000; active = max response of -50% or lower; inconclusive = between -30% and -50%; inactive = -30% or higher; also: value at the top dose of about 77 µM; % is scaled to controls: 0 for no effect and ±100 for the full control effect
Target sequence (P48426 whole entry, looked up): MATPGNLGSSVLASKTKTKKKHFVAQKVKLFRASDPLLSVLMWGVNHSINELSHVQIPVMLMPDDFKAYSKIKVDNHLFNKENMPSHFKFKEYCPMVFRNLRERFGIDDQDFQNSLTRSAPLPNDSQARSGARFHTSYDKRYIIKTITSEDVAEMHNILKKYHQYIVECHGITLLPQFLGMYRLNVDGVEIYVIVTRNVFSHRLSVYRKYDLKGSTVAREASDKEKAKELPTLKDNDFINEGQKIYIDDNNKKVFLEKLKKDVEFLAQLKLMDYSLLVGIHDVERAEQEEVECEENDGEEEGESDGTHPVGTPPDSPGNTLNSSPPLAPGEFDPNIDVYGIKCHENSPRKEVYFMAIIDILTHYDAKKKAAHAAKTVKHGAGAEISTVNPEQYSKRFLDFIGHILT
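Reactions run in 0.038 M HEPES pH 7.4, 0.28 mM EGTA, 0.1% CHAPS and 5% DMSO, with PI5P4Kalpha, substrate, compound and 5 microM ATP final, one hour at room temperature. Readout is ADP-Glo luminescence.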
L3MBTL1 inh: inhibitors of human L3MBTL1; AlphaScreen L3MBTL1–H3K9me1 peptide binding; Potency, µM (titrated, usually from 57.1 µM), without a hit: at the highest dose activity, negative = inhibition, hits mostly inhibitors; hit rate 0.66% among 230,000; AID 485360; also: potency is read from the fitted curve at half-maximal effect; % is scaled to controls: 0 for no effect and ±100 for the full control effect; nearly all actives have a fitted effect of over 60% in size
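L3MBTL1 (50 nM) pre-complexed 30 min with biotinylated H3(1-15)K9me1 peptide (75 nM), then compounds added for 30 min at room temperature; AlphaScreen streptavidin donor/nickel chelate acceptor beads (10 ug/mL final) read after 30 min dark incubation.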
BAZ2B inh: inhibitors of human BAZ2B bromodomain; Q9UIF8; AlphaScreen BAZ2B-H3K14Ac peptide displacement; Potency, µM (highest dose often 114 µM), for the others: at the top dose activity change, negative = inhibition, actives largely listed as inhibitors; hit rate 4.4% among 360,000; also: potency is read from the fitted curve at half-maximal effect; % is scaled to controls: 0 for no effect and ±100 for the full control effect; nearly all actives have a fitted effect of over 60% in size
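AlphaScreen luminescence quantifies BAZ2B engagement of H3K14Ac peptide; the protein and biotinylated peptide are both at 50 nM final, buffer PBS pH 7.4 with 0.01% Tween-20, all steps at room temperature.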
JMJD2A Tudor: JMJD2A Tudor domain (human) inhibition; AlphaScreen JMJD2A-Tudor / H3K4me3 peptide binding; hit rate 4.4% among 390,000; Potency, µM (doses to about 114 µM), inactives show at the highest dose activity change, negative = inhibition, usual class: inhibitors; also: potency is read from the fitted curve at half-maximal effect; % is scaled to controls: 0 for no effect and ±100 for the full control effect; nearly all actives have a fitted effect of over 50% in size
HP1b binding inh: blocks HP1-beta chromodomain binding to methylated histone tails. AlphaScreen HP1-beta / biotin-H3K9me3 peptide binding. hit rate 0.56% among 390,000. Potency, µM (doses to about 114 µM), for the others: at the highest dose activity change, negative = inhibition, usual class: inhibitors. P83916; also: potency is read from the fitted curve at half-maximal effect; nearly all actives have a fitted effect of over 70% in size
Target sequence (P83916 whole entry, looked up): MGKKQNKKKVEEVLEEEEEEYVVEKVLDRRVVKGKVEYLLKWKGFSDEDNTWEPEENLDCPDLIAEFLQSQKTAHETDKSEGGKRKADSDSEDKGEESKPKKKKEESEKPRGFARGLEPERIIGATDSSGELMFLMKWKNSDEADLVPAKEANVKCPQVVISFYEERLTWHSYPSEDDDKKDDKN
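Compound inhibition of the preformed complex between 50 nM HP1-beta and 50 nM biotinylated H3K9me3 peptide was read by AlphaScreen. Buffer was PBS pH 7.4 with 0.01% Tween-20. Incubations ran 30 min at room temperature, with 10 ug/mL donor/acceptor beads.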
Numbers without * were called inactive; u = inconclusive; x = not tested or not shown; [ ] = dose if it differs, or a comment. Most compounds without a hit are left out; they make up all but 11% or so of the library. Unless noted, calls follow the shape of the dose curve; as a rule, active = well fitted inhibition curve with a large enough effect; inconclusive = small, poorly fitted or top-dose-only effect; inactive = no such curve, though single readings can be large or run the other way.

SMILES	G9a block	PI5P4Ka inh	L3MBTL1 inh	BAZ2B inh	JMJD2A Tudor	HP1b binding inh
O=[N+]([O-])c1cccc(-c2nc(Oc3ccc(Cl)cc3)c3ccccc3n2)c1	11.2µM*	x	-6.7%	u	x	x
CN(C)CCCNC(=O)C[C@H]1C[C@H](C(=O)N2CCCCC2)[C@@]2(C)c3[nH]c4cc(-c5ccco5)ccc4c3CCN2C1=O	x	-3.7	-6.1%	x	u	2.8%
COc1ccc(S(=O)(=O)Nc2ccc3c(c2)n(C)c(=O)n3C)cc1OC	26.2%	-2.2	x	u	-4.3%	7.0%
CN(C)c1oc(-c2ccc(Cl)cc2)nc1S(=O)(=O)c1ccccc1	-18.0%[59 µM]	u	-3.0%	u	79.4µM*	u
COc1ccc(OC)c(-n2nnnc2SCC(=O)N2CCN(C(=O)c3ccco3)CC2)c1	u	u	-2.6%	-19.1%	20µM*	-21.9%
COc1cc(CNCCC2CCOC(C)(C)C2)ccc1O (stereo not given)	50.1µM*	-5.1	-5.8%	-2.4%	-19.0%	12.8%
O=C1OCC(c2ccccc2)=C1c1ccccc1	-6.4%[59 µM]	-10.1	x	3.2%	-8.4%	11.4%
COc1cc(/C=N/n2c(C3CCCCC3)n[nH]c2=S)ccc1O	3.55µM*	-5.4	x	-14.2%	11.2µM*	u
CCC(C)N(CCNC(=O)CC1Oc2ccccc2NC1=O)C1CCCCC1 (stereo not given)	50.1µM*	-3.7	x	7.5%	-6.9%	58.1%
N#CC1=C(c2ccc(-c3ccccc3)cc2)COC1=O	11.2µM*	u	7.1%	-25.8%	-15.0%[11.4 µM]	-22.1%
Cc1nn(CC(=O)NC2CC2)c(=O)c2cc3ccccc3n12	-33.8%[59 µM]	x	x	-0.6%	-6.2%	28.1%
COc1ccc(N2CC(NC(=O)c3cccs3)CC2=O)cc1OC (stereo not given)	-2.9%[59 µM]	x	x	-10.1%	-7.5%	17.1%
CCC(CNc1cc(OC)cc2cccnc12)NC1CCCCC1 (stereo not given)	5.01µM*	-6.7	-24.5%	u	56.2µM*	-11.2%
Fc1ccc(-c2ccc(CNCCSc3nnnn3-c3ccccc3)o2)cc1	12.6µM*	x	x	35.5µM*	u	-14.9%
Cc1cc(C)c(C)c(C(=O)CSc2nnc(C)c(=O)[nH]2)c1C	50.1µM*	x	x	-5.2%	x	x
O=C(Cc1ccccc1)NCc1n[nH]c(=S)n1-c1ccccc1	u	-12.6	x	-20.1%	-17.3%[11.4 µM]	u
O=C(Nc1ccc2nc3n(c(=O)c2c1)CCCCC3)C(=O)N1CCN(c2ccccc2F)CC1	-1.8%	-14.4	x	15.4%	35.5µM*	3.2%
O=C1CC(=O)N(C2CCCCC2)C(=O)N1c1ccccc1S(=O)(=O)Oc1ccccc1	x	-64.4*	x	x	x	x
CCSc1oc(-c2cccs2)nc1S(=O)(=O)c1ccccc1	u	-21.6	u	-2.5%	39.8µM*	u
COc1ccc(-n2c(=O)c(-c3ccccc3)nc3cnc(N4CCOCC4)nc32)cc1	2.6%[0.501 µM]	x	x	x	x	x
Cc1cc(N2CCN(C(=O)c3ccco3)CC2)c2ccccc2n1	u	0.2	-0.6%	-13.9%	-13.7%	32.8%
CN(C)S(=O)(=O)c1ccc(SCC(=O)Nc2ccc3c(c2)OCCO3)nc1	39.8µM*	-7.0	7.5%	13.2%	-20.0%	9.0%
CCOc1cc(/C=N/NC(=O)C(=O)NC2CC2)cc(Br)c1O	8.91µM*	-13.8	6.4%	-1.8%	-1.4%	-2.6%
CN1CCN(C(=S)c2ccc(-c3cccc(Cl)c3Cl)o2)CC1	39.8µM*	10.5	u	u	28.2µM*	44.7µM*
COc1ccccc1NC(=O)Cn1c(SCC(=O)NCc2ccccc2)nc2ccccc21	7.3%[59 µM]	x	x	-4.5%	-10.9%	12.7%
SMILES	G9a block	PI5P4Ka inh	L3MBTL1 inh	BAZ2B inh	JMJD2A Tudor	HP1b binding inh
Oc1ccccc1/C=N/n1cnnc1	50.1µM*	2.7	x	8.9%	79.4µM*	12.5%
CN1CCN(C(=O)CSc2nnc(COc3ccc(Cl)cc3)o2)CC1	12.4%	2.1	x	8.5%	4.9%	2.2%
O=C(NCCCn1ccnc1)C(=O)NCC1OCCCN1S(=O)(=O)c1ccccc1 (stereo not given)	16.7%[59 µM]	-7.1	u	14.1µM*	-9.2%	12.1%
N#Cc1ccc(NC(=O)COCc2cc(-c3ccc4c(c3)OCO4)on2)cc1	2.0%[59 µM]	x	x	-2.0%	-15.2%	6.7%
CCc1ccc(-c2nc3c(=O)n(C)c(=O)nc-3n(CC)n2)cc1	x	x	x	x	-2.3%[57.1 µM]	18.4%[57 µM]
O=C(NCCc1ccccc1)c1nn(-c2ccc(F)cc2)nc1CO	15.4%[59 µM]	x	x	2.8%	-29.2%	45.5%
